This test addresses Polyadenylate-binding protein 1 (Homo sapiens) (UniProt P11940). As to the kind of experiment: PABP poly(A) RNA binding inhibitors, primary screen, biochemical, fluorescence polarization, uHTS (AID 2014).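 Note: calls also rest on retests at 20 µM and on dose response follow-up.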 Conditions: stronger effect = higher value. In general terms: Polarisation of emitted light reports the rotation of a fluorescent probe.

Out of some 290,000 compounds screened, about 3,000 (1%) were called active. The rule behind the calls is not given here. Only a selection was taken, and actives are over-represented in it overall.

Polyadenylate-binding protein 1 (Homo sapiens), sequence (P11940 whole entry, looked up): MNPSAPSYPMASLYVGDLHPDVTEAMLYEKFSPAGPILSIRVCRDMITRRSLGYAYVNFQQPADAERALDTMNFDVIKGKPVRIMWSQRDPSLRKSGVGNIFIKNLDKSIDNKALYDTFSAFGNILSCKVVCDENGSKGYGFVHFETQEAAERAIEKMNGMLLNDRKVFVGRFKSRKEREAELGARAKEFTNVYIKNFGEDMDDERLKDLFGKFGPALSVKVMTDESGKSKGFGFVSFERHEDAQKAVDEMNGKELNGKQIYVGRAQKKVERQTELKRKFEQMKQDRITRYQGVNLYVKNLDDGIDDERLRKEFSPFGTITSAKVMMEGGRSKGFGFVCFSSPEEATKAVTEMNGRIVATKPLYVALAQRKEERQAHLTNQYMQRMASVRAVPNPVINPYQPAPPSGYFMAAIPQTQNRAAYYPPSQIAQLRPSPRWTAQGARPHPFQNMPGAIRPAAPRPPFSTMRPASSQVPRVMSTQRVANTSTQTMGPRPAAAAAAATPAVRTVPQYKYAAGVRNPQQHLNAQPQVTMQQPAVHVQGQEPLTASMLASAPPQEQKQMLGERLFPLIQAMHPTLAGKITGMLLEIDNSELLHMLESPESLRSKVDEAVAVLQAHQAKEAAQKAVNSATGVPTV

For `CC(=O)NC(Cc1ccc(F)c(F)c1)C(=O)NC1CCN(C(=O)c2ccc(C)cc2)CC1` (stereo not drawn), the inhibition (in general, the change of the read-out against control, counted positive when it falls) (at 35 µM) was 1.9% (inactive).
As to `Cc1c(C)c(C)c2[nH]c(=S)[nH]c2c1C`, the inhibition (at 35 µM) was 9.8% (inactive).
Regarding `COCCCNc1nc2c(-c3cccc(C)c3)nnn2c2ccc(Cl)cc12`, the inhibition (at 35 µM) was 3.2% (inactive).
For `Cc1cccc(NC(=O)c2sc3nc4c(c(-c5ccco5)c3c2N)CCC4)c1`, the inhibition is, setting by setting: (at 35 µM) 63% (active); (confirmation repeats, at 20 µM) 87.7%.
On to `CCN(CC)c1ccc(/C=N/Nc2nc(C)cc(C)n2)c(O)c1`, for which the inhibition is 16.6% (active) (at 35 µM) and 67.4% (confirmation repeats, at 20 µM).
`CCn1cc(C(=O)N2CC(C)CC(C)C2)c(=O)c2cc(S(=O)(=O)N3CCCC3)ccc21` (stereo not drawn): the inhibition (at 35 µM) was -11.3% (inactive).
The same measure, in the same setting: with `COc1ccc(Cc2nnc(NC(=O)Cc3cccs3)s2)cc1` the figure was 72.4% (active); with `Nc1nc(SCC(=O)Nc2cc(C(F)(F)F)ccc2Cl)[nH]c(=O)c1NC(=O)c1ccco1`, 2.8% (inactive).
Consider `Cc1ccc(/C=C/C(=O)Nc2ccc([N+](=O)[O-])c(NC(=O)/C=C/c3ccc(C)o3)c2)o1`, for which the inhibition is 0% (active) (at 35 µM) and 119% (confirmation repeats, at 20 µM).
Take `CC1CCCN(S(=O)(=O)c2ccc(-c3ccc(=O)[nH]n3)o2)C1` (stereo not drawn): for the setting “at 35 µM”, the inhibition was 3.3% (inactive).
Take `COc1ccc(-n2ncc3c2CC(C)(C)CC3NC(=O)CCc2c(C)noc2C)cc1` (stereo not drawn): the inhibition (at 35 µM) was 9.7% (inactive).
For `O=C1CCCC(O)=C1N=Nc1ccc(S(=O)(=O)N2CCOCC2)cc1`, under “at 35 µM”, the inhibition is 14.4% (inactive).
The same measure, in the same setting: with `CC(=O)c1ccccc1OCc1ccc(C(=O)c2ccccc2)cc1` the figure was 0.6% (inactive).
In the case of `COc1ccc(Nc2cc(Cl)ccc2C(=O)O)cn1`, the inhibition runs as follows: (at 35 µM) 72.3% (active); (confirmation repeats, at 20 µM) 106%.
As for `COc1ccc(C(CNC(=O)COc2ccc([N+](=O)[O-])cc2)N2CCCCC2)cc1` (stereo not drawn), under “at 35 µM”, the inhibition is 1% (inactive).
The same measure, in the same setting: with `COc1cccc(/C=C2/SC(=S)N(CC(=O)NC3C=CS(=O)(=O)C3)C2=O)c1` (stereo not drawn) the figure was 8.2% (inactive).
On the same count and under the same terms, with `CCOC(=O)C1=C(CCc2ccccc2)NC(=O)NC1c1ccc2ccccc2c1` (stereo not drawn) the figure was -1% (inactive).
Take `N#Cc1ccccc1CN1C(=O)S/C(=C/c2cccn2-c2cccc(C(=O)O)c2)C1=O`: the inhibition is 37.4% (active) (at 35 µM) and 65.8% (confirmation repeats, at 20 µM).
`CCN(CCCNC(=O)c1ccc2c(c1)NC(=O)CN2C)c1cccc(C)c1`: for the setting “at 35 µM”, the inhibition is 0.9% (inactive).
Turning to `CC1(C)Oc2ccc3ccc(=O)oc3c2/C(=C/NCCO)C1=O`, the inhibition (at 35 µM) is 51.8% (active).
As to `O=C(N/N=C/c1ccc([N+](=O)[O-])o1)c1cccc(S(=O)(=O)N2CCOCC2)c1`, the inhibition runs as follows: (at 35 µM) -5% (inactive); (confirmation repeats, at 20 µM) 12.9%.
In the case of `Cc1cccc(NC(=O)CCn2c(=O)oc3ccccc32)c1`, the inhibition (at 35 µM) was 1% (inactive).
Consider `Cc1cc(C)nc(N/N=C/c2ccncc2)n1`, for which the inhibition (at 35 µM) was 2% (inactive).
In the case of `Cc1ccc(CNC(=O)Cc2cn(C)c3ccccc23)cc1`, the inhibition (at 35 µM) is 6.1% (inactive).
Take `Cc1ccc(-n2ncc3c2CCCC3NC(=O)c2cnccn2)cc1C` (stereo not drawn): where the note is “at 35 µM”, the inhibition is 5.7% (inactive).
Take `COCCN1C(=O)N(c2ccc(Cl)cc2)C(=O)C1CC(=O)Nc1cc(OC)cc(OC)c1` (stereo not drawn): the inhibition (at 35 µM) is -6.1% (inactive).
On the same count and under the same terms, with `O=C(NC(Cc1ccc(O)cc1)C(=O)O)/C(=C/c1ccccc1)NC(=O)c1ccccc1` (stereo not drawn) the figure was 2.8% (inactive); with `O=C(NCc1ccco1)/C(=C/c1ccco1)NC(=O)c1ccccc1`, -4% (inactive).
For the compound `Cc1[nH]c2ccccc2c1C(=O)CN1CCCC(C)C1` (stereo not drawn), the inhibition (at 35 µM) was 8.2% (inactive).
Take `O=C(CSCc1ccccc1)N1CCc2ccccc21`: the inhibition (at 35 µM) was 2.2% (inactive).
Still for that read-out and setting: with `Cc1ccc(Nc2nc(C)cc(C)c2C(N)=O)cc1` the figure was 3.4% (inactive).
Regarding `Cn1c2ccccc2c(=O)c2c(=O)n(Cc3ccco3)c(COc3ccccc3)nc21`, the inhibition was 1.9% (active) (at 35 µM) and 54.5% (confirmation repeats, at 20 µM).
Take `CSc1nc(-c2ccco2)nn1C(=O)CCc1ccccc1`: the inhibition (at 35 µM) was 7.1% (inactive).
On to `CCOCCc1nn2c(=O)cc(CSCC(=O)Nc3cccc(C)c3C)nc2s1`, for which the inhibition (at 35 µM) was 8.3% (inactive).
The same measure, in the same setting: in the case of `COc1cc([C@H](Cc2ccccc2)NC(C)=O)oc(=O)c1` it was 76.2% (active); in that of `O=C(CCN1C(=O)[C@H]2CC=CC[C@H]2C1=O)NCc1nc(-c2ccccc2)no1`, 15.4% (inactive); in that of `Cc1ccc(C(=O)NC2CCN(C(=O)Nc3ccc(F)cc3)CC2)cc1`, 10.6% (inactive).
The same measure, in the same setting: in the case of `COc1ccccc1NC(=O)C1CCN(C(=O)c2ccc(C(C)(C)C)cc2)CC1` it was 10.3% (inactive); in that of `Cc1cccc(NC(=O)Nc2nnc(-c3ccccc3)o2)c1`, -0.4% (inactive); in that of `COc1ccc(C2NC(=O)c3ccccc3N2)cc1` (stereo not drawn), 15.7% (inactive).
On the same count and under the same terms, in the case of `CCOc1ccc(N(C(=O)c2snc(C(N)=O)c2N)C(C(=O)NCC2CCCO2)c2c[nH]c3ccccc23)cc1` (stereo not drawn) it was 8.6% (inactive); in that of `Cc1cc(C(=O)NCCc2ccc(Cl)cc2)c(C)o1`, 0% (inactive); in that of `COc1cc(C(=O)N2CCN(C3CCC(C)CC3)CC2)cc(OC)c1OC` (stereo not drawn), 7.5% (inactive).
With `COc1ccc(CCn2c(-c3ccco3)nc3nc4ccccc4nc32)cc1OC`, the inhibition (at 35 µM) is 12.4% (inactive).
Regarding `Cc1cc(Cl)c2oc(C(=O)N3CCC(O)(c4ccccc4)CC3)c(C)c2c1`, the inhibition (at 35 µM) was 3.6% (inactive).
The same measure, in the same setting: with `O=C(NC(=S)Nc1ncccn1)c1ccccc1Br` the figure was 2.7% (inactive); with `CC(NC(=O)CCCC1CCCCC1)c1ccc(S(N)(=O)=O)cc1` (stereo not drawn), -0.5% (inactive).
In the case of `Cc1cccc(-c2nnc(SCC(=O)O)n2Cc2ccccc2)c1`, the inhibition (at 35 µM) was 0.6% (inactive).
Regarding `COCCn1c(SCC(=O)Nc2nc(C)cs2)nnc1C(C)C`, the inhibition (at 35 µM) was 2.9% (inactive).
Still for that read-out and setting: in the case of `CCc1cccc(C)c1NC(=O)CSc1nnc(-c2ccco2)n1N` it was -0.1% (inactive); in that of `CC(=O)NS(=O)(=O)c1ccc2c(c1)Cc1cc(S(=O)(=O)NC(C)=O)ccc1-2`, 6% (inactive).
Still for that read-out and setting: in the case of `COc1cccc(NC(=S)NCc2ccco2)c1` it was 3.2% (inactive).
On the same count and under the same terms, with `COCCNC(=O)C(c1ccc(C)cc1)N(C(=O)CCC(=O)Nc1ccccn1)c1cccc(C)c1` (stereo not drawn) the figure was -1.8% (inactive); with `CC(NC(=O)COc1cccnc1[N+](=O)[O-])c1ccc(Cl)cc1Cl` (stereo not drawn), 0.4% (inactive); with `c1coc(-c2nc3nc4ccccc4n3nc2-c2ccco2)c1`, 63.7% (active).
Turning to `COc1cc(NC(=O)C2=C(C)OCCS2)c(Cl)cc1C(=O)NCCN1CCN(C)CC1`, where the note is “at 35 µM”, the inhibition is -8% (inactive).
For the compound `CN1CCCC(OC(=O)COc2ccc(Br)cc2)C1` (stereo not drawn), the inhibition is 0.4% (active) (at 35 µM) and 55% (confirmation repeats, at 20 µM).
Consider `Cc1c(-c2ccccc2)cn2c1-c1ccc(C)n1CC2`, for which the inhibition (at 35 µM) is 88.3% (active).
On the same count and under the same terms, in the case of `C/C(=N\Nc1nncc2ccccc12)c1ccc(Cl)c([N+](=O)[O-])c1` it was 2% (inactive); in that of `CC(C)(C)C(=O)OCc1nc(-c2ccc(O)c(O)c2)cs1`, 10% (inactive).

The values are drawn from PubChem BioAssay AID2014 (Sanford-Burnham Center for Chemical Genomics, 2009).
